# Test results: PubChem BioAssay AID1347426 (Functional Genomics Laboratory (NCATS/FGL), 2020)
# Hit rate of the full screen: of about 31,000 sequences, about 1,400 (4.5%) were called active. The sample as a whole holds a higher share of actives than the screen did. Values without a mark were called inactive.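 The calls were made as follows: active = median seed-adjusted z-score above 1 or below -1; inactive = the rest.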
# Assay: Novel Modifiers of Survival Motor Neuron (SMN) Protein: Gene Identification via Genome-wide siRNA Screen;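 also: luminescence tracks full-length SMN protein made from the SMN2 reporter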
# Conditions: HEK293T SMN2-luciferase reporter, siRNA knockdown, 72 h; actives lie on both sides
# Procedure, shortened: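 HEK293T cells stably carrying an SMN2 promoter/splicing cassette–luciferase reporter were reverse-transfected with 1 pmol siRNA per well (druggable-genome library, 3 siRNAs per gene) and grown 72 h at 37 °C. Luminescence, normalized to negative-control siRNA and log10-transformed, was scored as MAD.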
row,Sequence,median seed-adjusted z-score
1,GAAUGACCUUGAACAAUGATT against ABTB2,0.432
2,CGCUGAAACCCGAUUCCUATT against ANPEP,0.252
3,GCAAGGAAGAAAUUUGUGATT against ERCC1,-0.566
4,GAGCAGAAAUUAUUCGUUATT against PGDS,0.02
5,AGACACCUCCUAGGACUAUTT against MZF1,0.215
6,GAAAGGCUUUGACCAAUCUTT against ZNF319,0.256
7,GACCAGAUGUGGAUGUAAATT against MIB1,0
8,GGAUCAAUGAGUUCUCCAUTT against FMOD,-1.32 (active)
9,GGAGAACCACAGUUGCUUUTT against IL17RA,-1.29 (active)
10,UGAUGCCUGUGAUACACUATT against NEU1,-0.425
11,CCUCAGUGUGGGUAUAAGATT against HIF1A,0.228
12,GACCAAAAUUUGGAUACAATT against CTSL2,-1.04 (active)
13,CUGCAGAUCUUGUGACAGATT against IMPA2,0.0513
14,CAGUUGUCCUUGUGGAUAATT against TTF1,1.76 (active)
15,GCACCUAUGAGGAAAAUGATT against LAMB2,1.12 (active)
16,ACUGAAAGCUGAUUAAUUATT against KLK2,0.0716
17,CGAUAGCACCUUCCUGUUUTT against GALT,0.484
18,UGGAGUAAAUGAUAAGAUATT against TRIM45,-0.0974
19,CCAUCACCUUCAAUCCGCUTT against PEMT,0.0218
20,GCAUUAAUAACAUUACGUUTT against ZNF236,0.683
21,CCGCUUGACUAUGAGCUCATT against TTC7A,-0.303
22,GGAUGACAUUAGCAGGUAUTT against ERCC6,0.0421
23,CAGACAAAUUUUAACCACATT against SLC17A8,-0.332
24,GCUGGUUUAUUUAACUCGATT against E2F6,-0.299
25,GCCUACCCAUUUGUGAACATT against PEX12,-0.129
26,CGUGUACCCGUUUGACUUUTT against SGSH,0.383
27,AGUACUUUGUAUUGGGAUATT against RCE1,-1.19 (active)

row,Sequence,median seed-adjusted z-score
1,GCAACGAUCACCUAAAUUATT against NOP2,1.15 (active)
2,GCUCCGAAGUGGUGAUCAATT against CHRM1,1.1 (active)
3,UCAGUGCCCUUGUAUCAAATT against CYP4F2,-0.387
4,CUUUUGAACAGAUCGAUGATT against EXO1,0.547
5,GAACUCCAGAGAUCAAUAATT against IL7R,0
6,CGACACCAGGAGUACCUCUTT against IKBKE,0.122
7,ACCACGCAUUAAAACCAAATT against PRKCE,0.568
8,CUUAAUCACUUGCAUAAAATT against GALR1,-0.721
9,GCAGAUGACUACAACUUUATT against E2F5,-0.628
10,GAAGGUUGAUUAUCGUAAATT against BCMO1,0.53
11,GGUGUUAUCCUAUGAGGUATT against MPP4,0.13
12,GGGCAGAUGACACCUUUGATT against TCEB2,1.28 (active)
13,CCUCCGGAACAAGAACUAATT against ZNF397,-0.107
14,CGACACCGGAUAAACCAAATT against HES1,-0.262
15,CCUUACCUGGAGUACCCAATT against PMPCA,-0.985
16,GCAUUGAGAUGUUCCACAATT against TUFM,1.07 (active)
17,GGACUUACCUUCAACCAAUTT against RSF1,0
18,GCACUUAAGGAAUGACAGATT against CDY2A,0.75
19,UCCCAGCACUUAUAGCCUATT against ANKRA2,1.26 (active)
20,GCUUAUGCGUAGAUCCUUUTT against SMYD4,0.272
21,CAAGAUCAAGAGUUCCUGATT against CYP2B6,0.454
22,GCAUGUCCAAUGUUCCAUATT against ACAT1,-0.848
23,AAGCCUACCAGGUCAAGUATT against EVI5L,0.0497
24,CGAGGAACUAAGACUCAAATT against GPR151,-0.263
25,ACGACUGCCUGGUCUUAAATT against ADAP2,-1.1 (active)
26,GAGUGGAAGUGUACCAACATT against HCFC1,1.47 (active)
27,GUCUUUCAGGUGUACCCAUTT against GATA1,0.371
